{
  "source": "PubChem BioAssay AID588477",
  "about": "(NMMLSC, 2011)",
  "note": "Values without a mark were called inactive. Activity calls are given as the source filed them.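 The calls were made as follows: active = valid curve fit with half-effect dose at most 10 µM and total binding change across doses of 30 points or more; inactive = the rest.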",
  "data": [
    {"system": "Rac wt", "test": "small GTPase nucleotide-binding inhibition, multiplex panel – biochemical, round 1 SAR, Mg buffer, multiplex flow cytometry, selectivity assay for Cdc42 probe extension project, SAR follow-up (AID 588477)", "details": "GST-GTPase beads, Bodipy-GTP binding; series mostly up to 100 µM; percent response (remaining binding): at the top concentration", "units": {"percent response (remaining binding)": "%"}, "values": [
      {"smiles": "O=C(C#Cc1ccccc1)c1cccc([N+](=O)[O-])c1", "outcome": "inactive"},
      {"smiles": "COc1ccc(C2CC(c3ccccc3)=NN2c2ccc(S(N)(=O)=O)cc2)cc1", "note": "(stereo not drawn)", "percent response (remaining binding)": 91.3},
      {"smiles": "NS(=O)(=O)c1ccc(N2N=C(c3ccccc3)CC2c2ccccc2)cc1", "note": "(stereo not drawn)", "percent response (remaining binding)": 94.6}
    ]}
  ]
}
